The text below walks through data of PubChem BioAssay (NCATS).

The target in assay [1] is Glutathione peroxidase 1 (Homo sapiens) (UniProt P07203). Kind of assay: Primary qHTS Assay for Inhibitors of Recombinant Selenoprotein Glutathione Peroxidase 1 (GPX1) (AID 1845191). Summed up:
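GR-coupled assay: compounds preincubated 30 min at room temperature with GPX1, then reaction started with CHP; final 10 nM GPX1, 1 mM GSH, 0.5 mM CHP, 0.5 mM NADPH, 100 nM GR, 0.01% BSA, pH 7.5 Tris buffer. NADPH fluorescence (340/450 nm) read at 0 and 15 min.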
In general terms: qHTS replaces the single test concentration by a dilution series.

Assay [2] deals with Phospholipid hydroperoxide glutathione peroxidase GPX4 (Homo sapiens) (UniProt P36969). Kind of assay: Primary qHTS Assay for Inhibitors of Recombinant Selenoprotein Glutathione Peroxidase 4 (GPX4) (AID 1845192). A digest of the protocol:
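GR-coupled assay: recombinant GPX4 preincubated 30 min with compound at room temperature; final 200 nM GPX4, 1 mM GSH, 0.5 mM cumene hydroperoxide, 0.5 mM NADPH, 100 nM GR, 0.01% BSA, pH 7.5 Tris. NADPH fluorescence (340/450 nm) read at 0 and 15 min.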

Results filed as inconclusive are left out. Where a call stands in place of a potency, no number is given. Activity calls are given as the source filed them. The call rests on the fitted dose curve; in most records, active means well fitted inhibition curve with a large enough effect; inconclusive means small, poorly fitted or top-dose-only effect; inactive means flat fitted curve, though single readings scatter.
Further: nearly all actives have a fitted effect of over 65% in size.

Chain of Phospholipid hydroperoxide glutathione peroxidase GPX4 (Homo sapiens) (P36969 whole entry, looked up): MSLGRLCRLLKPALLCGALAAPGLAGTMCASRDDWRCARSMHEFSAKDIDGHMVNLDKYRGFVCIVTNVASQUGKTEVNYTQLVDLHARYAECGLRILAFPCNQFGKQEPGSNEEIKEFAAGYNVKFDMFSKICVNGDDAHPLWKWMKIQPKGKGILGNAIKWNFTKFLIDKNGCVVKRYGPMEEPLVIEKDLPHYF
Chain of Glutathione peroxidase 1 (Homo sapiens) (P07203 whole entry, looked up): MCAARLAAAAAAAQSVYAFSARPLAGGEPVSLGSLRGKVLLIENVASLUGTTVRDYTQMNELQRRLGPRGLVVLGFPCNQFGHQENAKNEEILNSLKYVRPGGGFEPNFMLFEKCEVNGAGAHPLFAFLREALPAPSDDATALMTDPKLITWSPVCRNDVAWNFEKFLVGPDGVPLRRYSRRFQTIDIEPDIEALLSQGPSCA

As for `CC(O)COc1ccccc1` (stereo not given), the Potency result in assay [1] and in assay [2] was “inactive” in each case.

Take `NC(=O)c1ncn([C@@H]2O[C@H](CO)[C@@H](O)[C@H]2O)c1N`: the Potency entry in assay [1] and in assay [2] was “inactive” throughout.

In the case of `CCOC(=O)c1ccc(O)cc1`, the Potency result in assay [1] and in assay [2] was “inactive” in each case.

On to `Oc1ccc(C(O)CNCCCCCCNCC(O)c2ccc(O)c(O)c2)cc1O` (stereo not given), for which the Potency result in assay [1] and in assay [2] was “inactive” each time.

As to `COc1ccc2cc1Oc1cc3c(cc1OC)CC[N+](C)(C)[C@H]3Cc1ccc(cc1)Oc1c(OC)c(OC)cc3c1[C@@H](C2)[N+](C)(C)CC3`, the Potency entry in assay [1] and in assay [2] was “inactive” in each case.

Consider `COc1ccccc1O`, for which the Potency result in assay [1] and in assay [2] was “inactive” each time.

Take `Nc1ccc(S(=O)(=O)NC(=O)c2ccccc2)cc1`: the Potency result in assay [1] and in assay [2] was “inactive” in each case.

Regarding `O=C(O)CC(O)C(=O)O` (stereo not given), the Potency entry in assay [1] and in assay [2] was “inactive” throughout.

`CN(C)CCCN1c2ccccc2CCc2ccccc21`: the Potency result in assay [1] and in assay [2] was “inactive” in each case.

As for `N[C@@H](CSCCCO)C(=O)O`, the Potency result in assay [1] and in assay [2] was “inactive” each time.

In the case of `Oc1cn2c(n1)Nc1ccc(Cl)c(Cl)c1C2`, the Potency result in assay [1] and in assay [2] was “inactive” throughout.

Consider `NC(CSCC(=O)O)C(=O)O` (stereo not given), for which the Potency result in assay [1] and in assay [2] was “inactive” throughout.

On to `NC(=O)NC(=O)Cc1ccccc1`, for which the Potency entry in assay [1] and in assay [2] was “inactive” in each case.

Take `CC(COc1ccccc1)NC(C)C(O)c1ccc(O)cc1` (stereo not given): the Potency entry in assay [1] and in assay [2] was “inactive” each time.

Regarding `O=C(Oc1ccccc1C(=O)O)c1ccccc1O`, the Potency entry in assay [1] and in assay [2] was “inactive” throughout.

`OCc1cc(C(O)CNCCCCCCOCCCCc2ccccc2)ccc1O` (stereo not given): the Potency result in assay [1] and in assay [2] was “inactive” each time.

Regarding `NCCNCCNCCN`, the Potency result in assay [1] and in assay [2] was “inactive” in each case.

For `Cc1cc2c(cc1S(N)(=O)=O)S(=O)(=O)CCC2`, the Potency entry in assay [1] and in assay [2] was “inactive” in each case.

With `c1ccc2c(CC3=NCCN3)cccc2c1`, the Potency result in assay [1] and in assay [2] was “inactive” each time.

`CCCCOC(=O)c1ccc(O)cc1`: the Potency entry in assay [1] and in assay [2] was “inactive” each time.
